{
  "source": "PubChem BioAssay (Tox21)",
  "note": "Inconclusive results are not listed. Active and inactive are the calls of the source. The call rests on the fitted dose curve. On the % scale 0 is the no-effect control and ±100 the full control effect.",
  "data": [
    {"experiment": "p53 small molecule agonists, cell-based qHTS assay: qHTS cell viability counter screen (AID 1963581); further: nearly all actives have a fitted effect of over 45% in size", "conditions": "p53RE-bla HCT-116 viability, ATP luminescence, 16 h; series mostly up to 66 µM; activity change, negative = cytotoxicity: at the top concentration", "source_text": "National Center for Advancing Translational Sciences [NCATS]\nDivision of Preclinical Innovation [DPI]\nU.S. Environmental Protection Agency [EPA]\nNational Institutes of Environmental Health Sciences [NIEHS]\nNational Toxicology Program [NTP]\nU.S. Food and Drug Administration [FDA]\np53, a tumor suppressor protein, is activated following cellular insult, including DNA damage and other cellular stresses. The activation of p53 regulates cell fate by inducing DNA repair, cell cycle arrest, apoptosis, or cellular senescence. The activation of p53, therefore, is a good indicator of DNA damage and other cellular stresses. The CellSensor p53RE-bla HCT-116 cell line (Invitrogen) contains a stably integrated beta-lactamase reporter gene under control of the p53 response elements. The activation of the reporter gene under culture conditions can be detected by fluorescence intensity. This cell line was used to screen the Tox21 compound library in a 1536-well plate format and to identify agonists that activate the p53 signaling pathway. The cytotoxicity of the Tox21 compound library against the p53 RE-bla HCT-116 cell line was tested in parallel by measuring the intra cellular ATP content in the same wells.\nTox21 Assay Protocol Summary:\nThe p53RE-bla cells were dispensed at 4,000 cells/5 ul/well in 1536-well black wall/clear bottom plates using a Multidrop dispenser. After the assay plates were incubated at a 37 C/5% CO2 incubator for 5 hours, 23 nL of compounds dissolved in DMSO, positive controls or DMSO only was transferred to the assay plate by a pin tool. The plates were incubated at 37 C for 16 hours. After 1 uL of LiveBLAzerTM B/G FRET substrate was added using a Flying Reagent Dispenser, the plates were incubated at room temperature for 2 hours, and fluorescence intensity was measured by an Envision plate reader. For cell viability readout that measures cytotoxicity, 4 ul/well of CellTiter-Glo reagent was added into the assay plates using a Flying Reagent Dispenser. After 30 min incubation at room temperature, the luminescence intensity in the plates was measured using a ViewLux plate reader.", "values": [
      {"compound": "c1ccc(C[P+](c2ccccc2)(c2ccccc2)c2ccccc2)cc1", "activity change, negative = cytotoxicity": "3.44% (inactive)"},
      {"compound": "SC1CCCCC1", "activity change, negative = cytotoxicity": "2.3% (inactive)"},
      {"compound": "Cc1ccc2c(c1)C(=O)c1ccccc1C2=O", "activity change, negative = cytotoxicity": "-15.4% (inactive)"},
      {"compound": "CC1(C)S[C@@H]2[C@H](NC(=O)C(C(=O)O)c3ccccc3)C(=O)N2[C@H]1C(=O)O", "note": "(stereo not given in full)", "activity change, negative = cytotoxicity": "-5.93% [at 30.3 µM] (inactive)"},
      {"compound": "C=C[C@@H](C)CCC=C(C)C", "activity change, negative = cytotoxicity": "4.57% (inactive)"},
      {"compound": "CSSc1ccoc1C", "activity change, negative = cytotoxicity": "-0.364% (inactive)"},
      {"compound": "CC(=O)NO", "activity change, negative = cytotoxicity": "-0.0228% [at 30.3 µM] (inactive)"},
      {"compound": "C[C@@H]1C[C@H]2[C@@H]3CCC4=CC(=O)C=C[C@]4(C)[C@@]3(F)[C@@H](O)C[C@]2(C)[C@@]1(O)C(=O)COP(=O)(O)O", "activity change, negative = cytotoxicity": "3.98% (inactive)"},
      {"compound": "CC(C)=CCOC(=O)c1ccccc1", "activity change, negative = cytotoxicity": "6.73% (inactive)"},
      {"compound": "O=Cc1ccccc1[N+](=O)[O-]", "activity change, negative = cytotoxicity": "12.9% (inactive)"},
      {"compound": "CC(=O)OCC(=O)[C@@]1(OC(C)=O)[C@@H](C)C[C@H]2[C@@H]3C[C@H](F)C4=CC(=O)C=C[C@]4(C)[C@@]3(F)[C@@H](O)C[C@@]21C", "activity change, negative = cytotoxicity": "-11.1% [at 30.3 µM] (inactive)"},
      {"compound": "O=CNNC=O", "activity change, negative = cytotoxicity": "-2.09% (inactive)"},
      {"compound": "O=C(O)c1cccc(Cl)n1", "activity change, negative = cytotoxicity": "8.72% (inactive)"},
      {"compound": "CC[N+](CC)(CC)CCOc1cccc(OCC[N+](CC)(CC)CC)c1OCC[N+](CC)(CC)CC", "activity change, negative = cytotoxicity": "1.16% [at 30.3 µM] (inactive)"},
      {"compound": "Cc1ccc(S(=O)(=O)NC(=O)NN2CC3CCCC3C2)cc1", "note": "(stereo not given)", "activity change, negative = cytotoxicity": "-4.81% [at 30.3 µM] (inactive)"},
      {"compound": "CCCCCCCCCCCCCCCC/C=C/C1CC(=O)OC1=O", "note": "(stereo not given)", "activity change, negative = cytotoxicity": "18.2% [at 30.3 µM] (inactive)"},
      {"compound": "CC/C=C(\\C)C=O", "activity change, negative = cytotoxicity": "0.728% (inactive)"},
      {"compound": "CN(C)CCN(Cc1ccsc1)c1ccccn1", "activity change, negative = cytotoxicity": "6% [at 30.3 µM] (inactive)"},
      {"compound": "CCNC(=O)C1CC(C)CCC1C(C)C", "note": "(stereo not given)", "activity change, negative = cytotoxicity": "4.74% (inactive)"},
      {"compound": "O=C(Nc1ccccc1)Nc1ccccc1", "activity change, negative = cytotoxicity": "-10.2% (inactive)"},
      {"compound": "CCN(CC)CCNC(=O)c1cc(Br)c(N)cc1OC", "activity change, negative = cytotoxicity": "-16% [at 30.3 µM] (inactive)"},
      {"compound": "CCOc1nc2cccc(C(=O)O)c2n1Cc1ccc(-c2ccccc2-c2nn[nH]n2)cc1", "activity change, negative = cytotoxicity": "1.52% [at 30.3 µM] (inactive)"},
      {"compound": "CCCN(CCC)C(=O)C(CCC(=O)O)NC(=O)c1ccccc1", "note": "(stereo not given)", "activity change, negative = cytotoxicity": "8.17% [at 30.3 µM] (inactive)"},
      {"compound": "CN(C)CCC=C1c2ccccc2C=Cc2ccccc21", "activity change, negative = cytotoxicity": "-11% [at 30.3 µM] (inactive)"},
      {"compound": "O=C(O)CP(=O)(O)O", "activity change, negative = cytotoxicity": "-3.04% [at 30.3 µM] (inactive)"},
      {"compound": "CCCC(C(=O)OCCN(CC)CC)(c1ccccc1)c1ccccc1", "activity change, negative = cytotoxicity": "-8.99% [at 30.3 µM] (inactive)"},
      {"compound": "C=C(C)c1ccccc1", "activity change, negative = cytotoxicity": "5.13% (inactive)"},
      {"compound": "CC(=O)OC(C)c1ccccc1", "note": "(stereo not given)", "activity change, negative = cytotoxicity": "0.0275% (inactive)"},
      {"compound": "Brc1ccccn1", "activity change, negative = cytotoxicity": "-16% (inactive)"},
      {"compound": "COc1cc(S(=O)(=O)O)c(C)cc1N=Nc1c(O)ccc2cc(S(=O)(=O)O)ccc12", "activity change, negative = cytotoxicity": "16.6% (inactive)"},
      {"compound": "NCCOCCOCCN", "activity change, negative = cytotoxicity": "-16.8% (inactive)"},
      {"compound": "CCOc1cc(OCC)c(C(C)=O)cc1OCC", "activity change, negative = cytotoxicity": "-4.13% (inactive)"},
      {"compound": "CCCC(C)C(=O)OCC", "note": "(stereo not given)", "activity change, negative = cytotoxicity": "29% (inactive)"},
      {"compound": "O=[N+]([O-])c1cccc(S(=O)(=O)NCCNS(=O)(=O)c2cccc([N+](=O)[O-])c2)c1", "activity change, negative = cytotoxicity": "4.99% [at 30.3 µM] (inactive)"},
      {"compound": "CCCCCCCCCCCCCCCC(=O)OC[C@H](O)[C@H]1OC(=O)C(O)=C1O", "activity change, negative = cytotoxicity": "-1.22% (inactive)"},
      {"compound": "C/C=C(\\C)C#N", "activity change, negative = cytotoxicity": "-4.98% (inactive)"},
      {"compound": "C=CC(C)(CCC=C(C)C)OC(=O)c1ccccc1", "note": "(stereo not given)", "activity change, negative = cytotoxicity": "0.0358% (inactive)"},
      {"compound": "CCCCCCC", "activity change, negative = cytotoxicity": "9.07% (inactive)"},
      {"compound": "Cc1cc(SC2=C(O)C[C@@](CCc3ccc(N)cc3)(C(C)C)OC2=O)c(C(C)(C)C)cc1CO", "activity change, negative = cytotoxicity": "10.6% (inactive)"},
      {"compound": "CC(N)CCCC(C)(C)O", "note": "(stereo not given)", "activity change, negative = cytotoxicity": "-6.7% [at 30.3 µM] (inactive)"}
    ]}
  ]
}
